Experimental data: PubChem BioAssay
Results filed as inconclusive are left out. The source made the active and inactive calls. Unless noted, cut-off not given; nearly all actives show AC50 up to about 26 µM.

Experiments:
[1] = growth inhibition of DIPG glioma cells, dose response, cell-based, SU-DIPG-XVII, MIPE5.0, CellTiter-Glo, qHTS (AID 1347060); conditions: SU-DIPG-XVII viability, CellTiter-Glo ATP luminescence;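 on AC50: cells exposed to compound for 48 hours before viability readout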
[2] = growth inhibition of DIPG glioma cells, dose response, cell-based, SU-DIPG-XIII, MIPE5.0, CellTiter-Glo, qHTS (AID 1347064; cut-off not given, nearly all actives have AC50 up to about 23 µM;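 on AC50: cells exposed to compound for 48 hours before the viability read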); conditions: SU-DIPG-XIII viability, CellTiter-Glo ATP luminescence
[3] = viability loss in pontine glioma line – cell-based, SU-DIPG-XXV, MIPE5.0, CellTiter-Glo, qHTS, dose response (AID 1347065); conditions: CellTiter-Glo ATP luminescence;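 further: cells exposed to compound for 48 hours before ATP readout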
[4] = JHH-DIPG-1 glioma cell viability, MIPE5.0 library, CellTiter-Glo luminescence, qHTS (AID 1347067); conditions: JHH-DIPG-1 glioma viability, CellTiter-Glo ATP luminescence;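 further: cells exposed to compound for 48 hours before readout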
[5] = SU-DIPG-XXV glioma cell viability, MIPE5.0 library, qHTS (AID 1347068; cut-off not given, nearly all actives have IC50 up to about 30 µM;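 on IC50: cells exposed to compound for 48 hours before viability readout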)

CS(=O)(=O)c1ccc(Oc2cc(F)cc(C#N)c2)c2c1[C@H](O)C(F)(F)C2
inactive: outcome [1] | outcome [2] | outcome [3] | outcome [4] | outcome [5]

Cc1cc2cc(Oc3ccnc(Nc4cccc(CS(=O)(=O)NCCN(C)C)c4)n3)ccc2[nH]1
active: AC50 [1] 4680 nM | AC50 [2] 8330 nM | AC50 [3] 5900 nM | AC50 [4] 20900 nM | IC50 [5] 18600 nM

O=C(COCC(=O)N1CCN(C(c2ccccc2)c2ccccc2)CC1)Nc1ccc(Cl)cc1C(=O)O
inactive: outcome [1] | outcome [2] | outcome [3] | outcome [4] | outcome [5]

CNCCn1c(=O)c2cc(OC)c(OC)cc2c2cnc3cc4c(cc3c21)OCO4
active: AC50 [1] 21.5 nM | AC50 [2] 1710 nM | AC50 [3] 1520 nM | AC50 [4] 481 nM
inactive: outcome [5]

CCOc1ccc(-n2c([C@@H](C)N(Cc3cccnc3)C(=O)Cc3ccc(F)c(C(F)(F)F)c3)nc3ncccc3c2=O)cc1
inactive: outcome [1] | outcome [2] | outcome [3] | outcome [4] | outcome [5]

CN1CCN(Cc2ccc(Nc3ncc(Cl)c(Nc4ccccc4S(=O)(=O)N(C)C)n3)cc2)CC1
active: AC50 [1] 191 nM | AC50 [2] 241 nM | AC50 [3] 135 nM | AC50 [4] 382 nM | IC50 [5] 382 nM

Cc1cnc(Nc2ccc(F)cc2Cl)nc1-c1c[nH]c(C(=O)NC(CO)c2cccc(Cl)c2)c1 (stereo not given)
active: AC50 [1] 3320 nM | AC50 [2] 5900 nM | AC50 [3] 2090 nM | AC50 [4] 2630 nM | IC50 [5] 10500 nM

CC(C)c1c(-c2ccccc2)nc2c(C#N)c[nH]n2c1=O
inactive: outcome [1] | outcome [2] | outcome [3] | outcome [4] | outcome [5]

CC(C)(C)C(=O)CN1C(=O)[C@H](NC(=O)Nc2cccc(C(=O)O)c2)CN(C2CCCCC2)c2ccccc21
inactive: outcome [1] | outcome [2] | outcome [3] | outcome [4] | outcome [5]

CC(C)(NS(=O)(=O)c1ccc2c(Cl)cnc(N=C(N)N)c2c1)C(=O)O
inactive: outcome [1] | outcome [2] | outcome [3] | outcome [4] | outcome [5]

O=C(NC[C@H](O)CN1CCc2ccccc2C1)c1cc(NC2COC2)ncn1
inactive: outcome [2] | outcome [3] | outcome [4] | outcome [5]
active: AC50 [1] 23500 nM

O=C(CCCCCCC(=O)N/N=C/c1ccc(N(c2ccccc2)c2ccccc2)cc1)NO
active: AC50 [1] 20900 nM | AC50 [2] 20900 nM | AC50 [3] 14800 nM | AC50 [4] 11800 nM
inactive: outcome [5]

N#Cc1ccnc(Nc2cc(C3CCN(C4COC4)CC3)cc(N3CCC(F)(F)C3)n2)c1
active: AC50 [1] 2630 nM | AC50 [2] 5250 nM | AC50 [3] 1480 nM | AC50 [4] 5900 nM | IC50 [5] 11800 nM

CO[C@@H](C)Cn1c(=O)n(C)c2cnc3ccc(-c4cncc(C(C)(C)O)c4)cc3c21
active: AC50 [1] 934 nM | AC50 [2] 1860 nM | AC50 [3] 590 nM | AC50 [4] 1050 nM | IC50 [5] 1480 nM

COc1ccc(N(C)c2nc(C)nc3ccccc23)cc1
active: AC50 [1] 8.33 nM | AC50 [2] 9.34 nM | AC50 [3] 5.9 nM | AC50 [4] 10.5 nM | IC50 [5] 16.6 nM

Fc1cccc(-n2cnc3c(NCc4nc5c(F)c(F)ccc5[nH]4)nc(N4CCOCC4)nc32)c1
active: AC50 [1] 166 nM | AC50 [2] 295 nM | AC50 [3] 332 nM | AC50 [4] 209 nM | IC50 [5] 525 nM

FC(F)(F)c1ccc(Nc2nc(-c3c(C(F)(F)F)nc4ccccn34)cs2)cc1
active: AC50 [1] 372 nM | AC50 [2] 14800 nM | AC50 [3] 372 nM | AC50 [4] 1860 nM | IC50 [5] 3320 nM

CC(C)c1c2cc(-c3ccnc(NC4CCC(NC5CCOCC5)CC4)n3)ccc2nn1C (stereo not given)
active: AC50 [1] 417 nM | AC50 [2] 372 nM | AC50 [3] 468 nM | AC50 [4] 417 nM | IC50 [5] 525 nM

CN1CCN(c2ccc(Nc3ncc4cc(C#N)c(=O)n(C5CCCC5)c4n3)cc2)CC1
active: AC50 [1] 3720 nM | AC50 [2] 8330 nM | AC50 [3] 5250 nM | AC50 [4] 10500 nM | IC50 [5] 4170 nM

CCCCNc1ncc2c(-c3ccc(F)cc3)nn(CC3CCC(N)CC3)c2n1 (stereo not given)
active: AC50 [1] 8110 nM | AC50 [2] 8110 nM | AC50 [3] 5120 nM | AC50 [4] 8110 nM | IC50 [5] 7230 nM

CCNC(=O)C#Cc1ccc2c(C(=Nc3ccc(CN(C)C)cc3)c3ccccc3)c(O)[nH]c2c1
active: AC50 [1] 162 nM | AC50 [2] 574 nM | AC50 [3] 72.3 nM | AC50 [4] 288 nM | IC50 [5] 811 nM

COC(=O)N(CC(=O)O)Cc1cccc(OCc2nc(-c3ccc(Cl)cc3)oc2C)c1
inactive: outcome [1] | outcome [2] | outcome [3] | outcome [4] | outcome [5]

CCN1CCN(Cc2ccc(NC(=O)c3ccc(C)c(/C=C/c4cnc5[nH]ccc5c4OC)c3)cc2C(F)(F)F)CC1
active: AC50 [1] 1860 nM | AC50 [2] 2350 nM | AC50 [3] 2090 nM | AC50 [4] 3720 nM | IC50 [5] 3720 nM

C=C1C[C@@H]2CC[C@@]34C[C@H]5O[C@H]6[C@@H](O3)[C@H]3O[C@H](CC[C@@H]3O[C@H]6[C@H]5O4)CC(=O)C[C@@H]3[C@@H](OC)[C@@H](C[C@H](O)CN)O[C@H]3C[C@H]3O[C@@H](CC[C@@H]1O2)C[C@@H](C)C3=C
active: AC50 [1] 2.7 nM | AC50 [2] 42.8 nM | AC50 [3] 1.21 nM | AC50 [4] 9.59 nM | IC50 [5] 9.59 nM

C=CC(=O)Nc1cccc(Oc2nc(Nc3ccc(N4CCN(C)CC4)c(F)c3)nc3[nH]ccc23)c1
active: AC50 [1] 2630 nM | AC50 [2] 5250 nM | AC50 [3] 1860 nM | AC50 [4] 9340 nM | IC50 [5] 833 nM
